What was measured:
Type in all cases: functional
[1] = biological target: Solute carrier family 2, facilitated glucose transporter member 1 (Homo sapiens) (UniProt P11166); assay: ST_JUDE_LEISH: Cytotoxicity at 2uM final concentration against transgenic Leishmania Mexicana promastigotes LmGLUT1 that are glucose transport deficient and complemented with the human glucose transporter GLUT1. Activity is measured by DNA content using SYBR green in vitro
[2] = biological target: Hexose transporter 1 (Plasmodium falciparum) (UniProt O97467); assay: ST_JUDE_LEISH: Cytotoxicity at 2uM final concentration against transgenic Leishmania Mexicana promastigotes LmPfHT that are glucose transport deficient and complemented with the Plasmodium falciparum hexose transporter. Activity is measured by DNA content using SYBR green in vitro
[3] = biological target: Glucose transporter (Leishmania mexicana) (UniProt O61059); assay: ST_JUDE_LEISH: Cytotoxicity at 2uM final concentration against transgenic Leishmania Mexicana promastigotes LmGT2 that are glucose transport deficient and complemented with the L. Mexicana glucose transporter 2. Activity is measured by DNA content using SYBR green in vitro

Sequence of Solute carrier family 2, facilitated glucose transporter member 1 (Homo sapiens) (P11166 whole entry): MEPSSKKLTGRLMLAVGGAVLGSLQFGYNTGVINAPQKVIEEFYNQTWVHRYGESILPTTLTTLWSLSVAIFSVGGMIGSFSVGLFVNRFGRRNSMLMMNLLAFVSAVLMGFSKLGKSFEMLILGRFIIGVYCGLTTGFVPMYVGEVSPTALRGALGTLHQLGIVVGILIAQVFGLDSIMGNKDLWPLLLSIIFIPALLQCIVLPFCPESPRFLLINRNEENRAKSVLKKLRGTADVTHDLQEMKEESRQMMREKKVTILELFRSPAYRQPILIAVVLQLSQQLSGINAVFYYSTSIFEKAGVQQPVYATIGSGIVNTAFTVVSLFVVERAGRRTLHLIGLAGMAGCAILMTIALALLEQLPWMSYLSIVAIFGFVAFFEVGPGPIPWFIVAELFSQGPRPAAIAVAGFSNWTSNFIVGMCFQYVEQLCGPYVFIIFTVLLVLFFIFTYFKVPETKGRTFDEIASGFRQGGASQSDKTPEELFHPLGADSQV

SMILES | inhibition [1] | inhibition [2] | inhibition [3]
Cc1cc(=O)[nH]c(-n2nc(C)cc2NC(=O)C(c2ccccc2)c2ccccc2)n1 | 20.5% | 29.6% | 6.5%
O=C(Cc1ccc(NC(=O)c2ccc(O)c(-c3cccc([N+](=O)[O-])c3)c2)cc1)NCCN1CCCCC1 | -0.19% | -1.26% | -0.03%
CN(C)CCOc1cc(NC(=O)Nc2ccc(Oc3ccccc3)cc2)ccc1I | 1.79% | 1.64% | -1.47%
Clc1cc(Cl)c2c(c1)C(NCCCNc1nc3ccccc3[nH]1)CCO2 (centres undefined) | 18.5% | 43.3% | 28.1%
Cc1cc(N2CCC(N(C)C)C2)nc(Nc2ccc(Cl)cc2)n1 (centres undefined) | 4.11% | 3.16% | 4.87%
CCCCNCCOc1ccc(-c2nc(-c3ccccc3)c(-c3ccccc3)[nH]2)cc1 | 1.09% | -0.08% | 0.53%
Cc1cc(NCC2CCN(CC3CCCCC3)C2)nc(Nc2ccc(Cl)cc2)n1 (centres undefined) | 7.03% | 5.29% | 2.45%
O=C(Nc1ccc2c(c1)CCC2)c1cnc(N2CCN(c3ccncc3)CC2)c(Cl)c1 | 54.2% | 63.6% | 37%
COc1ccc2nccc([C@@H](O)CN3CCC(NC(=O)C(=Cc4ccc(Cl)cc4Cl)c4ccc(-c5ccccc5)cc4)CC3)c2c1 | 6.27% | 4.58% | 4.7%
CN(C)c1ccc(C=CC(=O)NC(=O)c2ccccc2O)cc1 | 3.19% | 2.19% | 1.56%
COc1ccc(Cn2c(=O)[nH]c3cc(C(=O)NC4CCN(Cc5ccccc5)CC4)ccc3c2=O)cc1 | 2.2% | 0.63% | 2.59%
COc1ccc(CN(C)CCCCc2ccc(NC(=O)COc3cccc4sc5ccccc5c(=O)c34)cc2)cc1OC | 1.62% | -3.06% | 0.59%
CC[C@H](C)CNC(=O)c1cccc(-c2cccc(CNCC3CNCCCO3)c2)n1 (some centres undefined) | -0.08% | -0.61% | -0.09%
CN(C)c1ccc(CN2CCC(NC(=O)c3ccc(-c4cccc(Cl)c4)s3)CC2)cc1 | 0.72% | -1% | 0.31%
c1ccc(C2CCC(N3CCC(N4CCCC4)CC3)CC2)cc1 (centres undefined) | 0.84% | -0.62% | 1.54%
CN(C)CC(=O)Nc1ccc(Nc2nccc(NCC(O)c3ccccc3)n2)cc1 (centres undefined) | 1.63% | 2.79% | 0.21%
COc1ccc2ncc(F)c(CCN3CC(O)C(CNCc4ccc5c(n4)NC(=O)CS5)C3)c2c1 (centres undefined) | 1.08% | 1.93% | 2.84%
CC(C)(C)c1ccc2[nH]c(-c3ccc(/C=C/C(=O)NCc4ccc(Cl)c(Cl)c4)cc3)nc2c1 | 6% | 6.31% | 1.89%
Clc1ccc2c(NCc3ccccn3)ccnc2c1 | 9.87% | 10.9% | 4.77%
CCc1cn(C)c2c(N3CCCC3=O)cc(C(=O)N[C@@H](Cc3ccccc3)[C@H](O)CNC3CCCCC3)cc12 | 10.2% | 11% | 11.5%
Cn1cncc1C(=O)Nc1cccc(-c2ccc(-c3nc4cc(C(F)(F)F)ccc4[nH]3)cc2)c1 | 9.17% | 6.73% | 5.1%
CCNc1cc(C(=O)N[C@@H](Cc2ccccc2)[C@H](O)CNCCc2cc(OC)cc(OC)c2)cc(N2CCCCS2(=O)=O)c1 | 7.06% | 4.2% | 10%
Cc1cnc(-c2ccc(NC(=O)c3coc4ccc(N5CC(C)N(C)C(C)C5)cc34)cc2)o1 (centres undefined) | -0.6% | 1.55% | 0.74%

SMILES | inhibition [1] | inhibition [2] | inhibition [3]
CC(=O)Nc1ccc(C(=O)Nc2ccc(-c3cccc(-c4nc5ccccc5[nH]4)c3)cc2)cn1 | 0.89% | 0.79% | -0.56%
COc1ccc2nccc([C@@H](O)CN3CCC(NC(=O)Cc4cc5ccccc5s4)CC3)c2c1 | 8.41% | 6.59% | 1.96%
O=C(O[C@@H]1CN[C@H](C#Cc2cc3c(Nc4ccc5c(cnn5Cc5ccccc5)c4)ncnc3s2)C1)N1CCCC1 | -0.49% | 0.25% | -0.78%
Cc1ccc(NC(=O)NC2CCN(CCC(NC(=O)Cc3ccccc3)c3ccc(Cl)c(Cl)c3)CC2)cc1 (centres undefined) | -2.11% | -2.83% | -3.14%
CCC(C)c1ccc(NC(=O)Nc2ccnc3ccccc23)cc1 (centres undefined) | 2.93% | 6.23% | 2.25%
Fc1ccc(-c2cc3ncnc(N4CCN(CCN5CCCC5)CC4)c3s2)cc1 | 14.6% | 12.9% | 11.1%
CC(C)(C)C1=CC(=NNC(=O)c2ccncc2)C=C(C(C)(C)C)C1=O | 11.8% | 14% | -0.13%
Fc1ccc2[nH]c(-c3ccc(-c4cccc(CN5CCN(CCN6CCOCC6)CC5)c4)cc3)nc2c1 | 4.48% | 3.16% | 1.99%
C=CCc1cc(Cc2cnc(N)nc2N)c2ccc(C)nc2c1OC | 8.65% | 6.7% | 5.13%
Cc1ccc(C(C(=O)Nc2ccc(N3CCNCC3)c(Cl)c2)c2ccccc2)cc1 (centres undefined) | 4.78% | 0.84% | 1.72%
COc1ccc(NC(=O)Nc2ccc(-c3ccncc3)c(Cl)c2)cc1N1CCN(C)CC1 | -1.37% | -0.91% | -2.2%
FC(F)(F)c1ccc(CNCC2CCN(Cc3ccc4c(c3)OCO4)CC2)cc1 | 1.98% | 2.65% | 5.32%
Nc1ccc(-c2cnc3[nH]cc(-c4ccc(C(=O)O)cc4)c3c2)cn1 | -0.33% | 0.34% | 1.27%
Cc1ccc(CNC(=O)c2cc3c(=O)n4ccccc4nc3n(CCCN3CCOCC3)c2=N)cc1 | 8.03% | 6.83% | 7.61%
CCCCCCN1CCN(Cc2cccc(NC(=O)c3cc4ccccc4s3)c2)CC1 | 2.76% | 2.43% | 2.42%
COc1cccc(-c2cccc(CNC3CCN(CC4Cn5c(=O)ccc6ccc(F)c4c65)CC3)c2)c1 (centres undefined) | 6.16% | 2.1% | 1.71%
O=C(/C=C/c1ccc(Cl)c(Cl)c1)NCCCCCCN1CCCN(C(=O)Nc2ccc(Cl)c(C(F)(F)F)c2)CC1 | -1.95% | 0.9% | -1.22%
COc1ccc(-c2cccc(NC(=O)c3ccccc3)c2)cc1CN1CCCN(C)CC1 | -2.02% | -2.26% | 2.04%
O=C(CN1CCC2(CCC1=O)CC(=O)c1ccccc1O2)NCCN1CCOCC1 (centres undefined) | 2.45% | 7.44% | 4.93%
CN1CCCc2ccc(NC(=O)c3cc(-c4ccc(Cl)cc4)cs3)cc2C1 | 1.97% | 4.89% | 1.2%
COC(=O)c1ccc(N2CCN(CCCCNC(=O)c3ccc(NC(=O)c4ccc(Cl)cc4)cc3)CC2)c(OC)c1 | 0.45% | 1.46% | 1.51%
COc1ccc2nccc([C@@H](O)CN3CCC(NC(=O)/C=C/c4ccc5[nH]c(=O)ccc5c4)CC3)c2c1 | 2.93% | 1.78% | 2.05%
COc1ccc(NC(=O)[C@H](Cc2ccccc2)Nc2cc(C)nc(NCCc3ccc(F)cc3)n2)cc1 | 11.8% | 13% | 10%

SMILES | inhibition [1] | inhibition [2] | inhibition [3]
FC(F)(F)c1ccc2[nH]c(-c3cccc(-c4cccc(CNCC5CCCO5)c4)c3)nc2c1 (centres undefined) | 4.7% | 3.63% | 3.26%
c1cc(CN2CCN(c3ccncc3)CC2)cc(-c2ccc(-c3nc4ccccc4[nH]3)cc2)c1 | 8.29% | 5.17% | 2.65%
CCN(CC)CCN(Cc1ccc(-c2ccc(C(F)(F)F)cc2)cc1)C(=O)Cn1c(CCc2cccc(F)c2F)nc(=O)c2cc(C)ccc21 | 5.28% | 9.2% | 7.16%
CCCCOC(=O)NCCCC[C@H](NC(=O)OC(C)(C)C)C(=O)N[C@H](C(=O)OC(c1ccccc1)c1ccccc1)[C@H]1O[C@@H](n2ccc(=O)[nH]c2=O)[C@@H]2OC(C)(C)O[C@@H]21 | 0.88% | 0.71% | 0.44%
O=c1cc(NCCCNCc2cc3ccc(Br)cc3s2)[nH]c2ccccc12 | -0.97% | -0.27% | 0.6%
O=C(Nc1c(F)cccc1F)c1cccc(-c2nn3ccccc3c2-c2ccnc(Nc3cccc(-c4cnco4)c3)n2)c1 | 12.2% | 4.66% | 1.5%
CC(=O)Nc1ncc(C(=O)Nc2cccc(-c3cccc(-c4nc5cc(C(F)(F)F)ccc5[nH]4)c3)c2)s1 | -1.12% | 0.35% | 0.3%
Cn1cncc1C(=O)Nc1ccc(-c2ccc(-c3nc4cc(C(F)(F)F)ccc4[nH]3)cc2)cc1 | 20.8% | 15% | 4.64%
CC(=NNC(=N)N)C(=O)Nc1ccc(Cl)c(Cl)c1 | 1.75% | 1.53% | 2.25%
CCc1c[nH]c2c(N3CCCS3(=O)=O)cc(C(=O)N[C@@H](Cc3ccccc3)[C@H](O)CNC(C)(C)CCCC(C)C)cc12 | 1.92% | 2.29% | 0.89%
COc1cccc(CNC[C@@H](O)[C@H](Cc2ccccc2)NC(=O)c2cc3c4c(c2)c(C(C)C)cn4CCS(=O)(=O)N3C)c1 | 8.36% | 8.07% | 8.04%
COc1ccccc1C1CC(c2ccccc2)=NN1C(=O)c1ccco1 (centres undefined) | -0.28% | -0.6% | -4.34%
CN(C)CCOc1cc(NC(=O)/C=C/c2cccc3ccccc23)ccc1I | 10.4% | 8.1% | 8.23%
C[C@H]1CN(Cc2cccc(-c3cc(CNC(=O)c4cccc(CN5CCN(C/C=C/c6ccccc6)CC5)c4)ccc3F)c2)CCN1 | 11.6% | 10.6% | 12.7%
Cc1c(CN2CCC(N3CCC(C(=O)NC4CC4)CC3)CC2)[nH]c2c(Cl)cccc12 | 9.37% | 11.6% | 9.75%
Cc1cc(Cl)c(S(=O)(=O)N(C)c2ccccc2)cc1OCC(=O)NC1CCCCC1 | 1.65% | 1.38% | 2.02%
Cc1cc(=NN=Cc2ccc(Cl)cc2)c2cc(F)ccc2[nH]1 | -0.08% | 0.68% | -0.34%
O=C(/C=C/c1ccc(Cl)c(Cl)c1)NCCCCCN1CCCN(C(=O)Nc2ccc(F)c(F)c2)CC1 | 2.67% | 2.88% | 6.1%
COc1ccc2nccc(NC(=O)N3CCC(NCc4cc5ccccc5[nH]4)CC3)c2n1 | 13.2% | 16.9% | 2.89%
O=C(C=Cc1ccc(Cl)c(Cl)c1)NCCCCCN1CCC(CCNC(=O)c2ccc3c(c2)OCO3)CC1 | 5.94% | 5.12% | 5.57%
CC(C)N1CCC(N(Cc2ccc(-c3ccc(C(F)(F)F)cc3)cc2)C(=O)CCCn2c(CCc3cccc(F)c3F)nc(=O)c3ccccc32)CC1 | 5.92% | 3.92% | 6.72%
NC1CCCN(Cc2ccc(-c3cccc(-c4nc5cc(F)ccc5[nH]4)c3)cc2)C1 (centres undefined) | -0.79% | 0.23% | -1.33%
